# Experimental data from PubChem BioAssay (NCATS).
# A number with no mark means an inactive call. Results filed as inconclusive are left out. The source made the active and inactive calls. The call rests on the fitted dose curve; in most records, active means well fitted curve in the direction sought with a large enough effect; inconclusive means small, poorly fitted or top-dose-only effect, or another doubt; inactive means no such curve, though single readings can be large; an effect the other way counts as inactive or inconclusive.
# Target: Cytochrome P450 3A4 (Homo sapiens) (UniProt P08684)
# Experiment: qHTS Assay for Inhibitors and Substrates of Cytochrome P450 3A4 (AID 884); further: nearly all actives have a fitted effect of over 50% in size; further: potency means the concentration at half of the fitted maximal effect; on activity change, negative = inhibition: on the % scale 0 is the no-effect control and ±100 the full control effect
# Details: recombinant CYP3A4, Luciferin-PPXE luminescence; series mostly up to 57.1 µM; activity change, negative = inhibition: at the top concentration
# Outline: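 Luminescent readout of luciferin produced by CYP3A4 (20 nM) dealkylation of Luciferin-PPXE, 25 uM (its KM). NADPH-driven reaction ran 60 min at RT after 10 min compound preincubation; data scaled to 57 uM ketoconazole as 100% inhibition.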
# Cytochrome P450 3A4 (Homo sapiens), sequence (P08684 whole entry, looked up): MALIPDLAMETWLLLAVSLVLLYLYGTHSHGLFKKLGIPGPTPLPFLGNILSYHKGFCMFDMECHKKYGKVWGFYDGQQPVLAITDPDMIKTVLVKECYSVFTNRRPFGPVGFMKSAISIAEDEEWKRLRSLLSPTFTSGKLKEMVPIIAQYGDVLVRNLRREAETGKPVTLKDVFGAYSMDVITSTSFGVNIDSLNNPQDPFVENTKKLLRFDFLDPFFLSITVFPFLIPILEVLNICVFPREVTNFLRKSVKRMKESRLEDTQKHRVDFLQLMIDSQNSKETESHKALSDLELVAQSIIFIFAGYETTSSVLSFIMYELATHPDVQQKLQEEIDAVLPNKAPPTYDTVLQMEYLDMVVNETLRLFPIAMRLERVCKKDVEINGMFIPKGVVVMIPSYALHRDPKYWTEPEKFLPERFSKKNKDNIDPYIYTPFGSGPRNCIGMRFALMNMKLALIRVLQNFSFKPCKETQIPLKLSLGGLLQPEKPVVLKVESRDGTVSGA
Compound,"activity change, negative = inhibition [%]",Potency
Cc1coc2c1C(=O)C(=O)c1c-2ccc2c1CCCC2(C)C,-5.77,
O=C(O)c1ccc2cc(-c3ccc(O)c(C45CC6CC(CC(C6)C4)C5)c3)ccc2c1,,31.6 µM (active)
COc1c(N2C[C@@H]3CCCN[C@H]3C2)c(F)cc2c(=O)c(C(=O)O)cn(C3CC3)c12,-3.97,
CC(C)c1ccc(Cn2ccc3c4c(N)nc(NC5CC5)nc4ccc32)cc1,,6.31 µM (active)

# Target: Cytochrome P450 3A4 (Homo sapiens) (UniProt P08684)
# Experiment: qHTS Assay for Activators of Cytochrome P450 3A4 (AID 885); further: nearly all actives have a fitted effect of over 65% in size
# Details: recombinant CYP3A4, Luciferin-PPXE luminescence, 60 min; series mostly up to 57.1 µM; activity change, positive = activation: at the top concentration
# Outline: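 Activators are scored by enhanced luminescence from CYP3A4 conversion of luciferin-PPXE (25uM, equal to KM) to luciferin, after 60 min at RT with an NADPH-regenerating system.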
row,Compound,"activity change, positive = activation [%]"
1,O=C(O)c1ccc2cc(-c3ccc(O)c(C45CC6CC(CC(C6)C4)C5)c3)ccc2c1,-67.3
2,O=c1c2ccccc2nc2n1CCc1c-2[nH]c2ccccc12,-43.1
3,CC(C)c1ccc(Cn2ccc3c4c(N)nc(NC5CC5)nc4ccc32)cc1,-86.5

# System: not listed separately
# Experiment: Confirmation and Secondary Assay for Modulators of Hemoglobin Beta Chain Splicing at IVS2 654 locus (AID 910);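 further: HeLa cells stably carrying EGFP split by mutant beta-globin IVS2-654 intron; % of control where 0% means no effect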
# Details: HeLa EGFP-654 splicing reporter, GFP fluorescence, 48 h; series mostly up to 46.1 µM; activation (splicing correction): at the top concentration
# Outline: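 HeLa cells stably expressing EGFP interrupted by β-globin IVS2-654 intron, seeded overnight in Opti-MEM/2% FCS, then treated 2 days at 37 °C. Restored splicing read as total peak GFP intensity per well by laser scanning cytometry (488 nm excitation, 500–520 nm emission); 500 nM antisense PNA as control.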
row,Compound,activation (splicing correction)
1,Cc1coc2c1C(=O)C(=O)c1c-2ccc2c1CCCC2(C)C,-1.76% [at 38.3 µM]
2,COc1c(N2C[C@@H]3CCCN[C@H]3C2)c(F)cc2c(=O)c(C(=O)O)cn(C3CC3)c12,0.107%
3,Nc1ccc(S(=O)(=O)Nc2ncccn2)cc1,8.69%
